# Most compounds without a hit are left out; they make up all but 1.6% or so of the library.
# RN4220 kill: growth inhibition of S. aureus RN4220, primary screen, OD600; 16 h; inhibition, % (no concentration beside the values); hit rate 0.33% among 330,000; in the data active = inhibition above about 85%
# Mtb hypoxia rep: PubChem AID 1159583; M. tuberculosis hypoxia-regulated fluorescent reporter, fluorescence; fluorescence inhibition, % (concentration not given with the values); hit rate 0.1% among 300,000; in the data active = fluorescence inhibition mostly above about 23%, no sharp cut-off; inactive = mostly below about 17%
# BJeLR viability: MLPCN primary cell-based screen for lethality selective to Ras in HRASV12 cells | BJeLR (HRASV12) viability, CellTiter-Glo ATP luminescence, 48 h | inhibition, % (no concentration beside the values) | hit rate 0.17% among 300,000 | AID 1554, 2009; in the data active = inhibition above about 50%
# RecA splice inh: Mtb RecA intein splicing inhibitors, primary screen, biochemical, fluorescence, HTS | AID 2221, 2009 | inhibition, % (concentration not given with the values) | hit rate 0.75% among 290,000 | cell-free RecA intein splicing; in the data active = inhibition above about 30%
# CCHF vOTU inh: CCHFV vOTU protease inhibitors, primary screen, biochemical, Pep-AMC substrate, fluorescence. inhibition, % at 11.5 µM. Crimean-Congo hemorrhagic fever virus L polyprotein viral ovarian tumor (vOTU) protease …. AID 651958, 2012. hit rate 0.55% among 370,000; in the data active = inhibition above about 30%
# ugtP null kill: growth inhibition of ugtP-null S. aureus, primary screen, RN4220 ugtP deletion, OD600. 16 h. growth inhibition, % (no concentration beside the values). hit rate 0.54% among 330,000. AID 1259309, 2017; in the data active = growth inhibition above about 68%
# Numbers stand for hits; i = inactive; nt = no result given.
SMILES,RN4220 kill,Mtb hypoxia rep,BJeLR viability,RecA splice inh,CCHF vOTU inh,ugtP null kill
CC(C)(C)c1ccc(C(=O)NC(=S)NNC(=O)c2cccs2)cc1,86,i,i,i,i,92
CC1CN(C2CCCCC2)C(=O)C1CC(=O)NCc1ccccc1 (configuration not stated),i,i,nt,nt,nt,i
S=C(Nc1ccccc1)Nc1ccc(Cl)cc1Cl,i,nt,i,i,i,i
O=C1NCCCC1C(=O)N/N=C/c1cc([N+](=O)[O-])ccc1O (configuration not stated),nt,nt,i,i,i,nt
CCCC(=C1c2ccccc2C(=O)N1c1ccccc1)c1cnc(OC)nc1,i,i,nt,nt,nt,i
O=C(Nc1ccc(F)c(Cl)c1)Nc1csc2ccccc12,100,i,i,i,i,100
CSCCC(C(=O)NCCCCCCCCCCC(=O)N1CCNCC1)n1cc(CCO)nn1 (configuration not stated),i,i,nt,nt,nt,i
O=C1NCCCC1C(=O)NN=Cc1cc([N+](=O)[O-])ccc1O (configuration not stated),90.3,i,nt,nt,nt,i
NC(Cn1cncn1)=NNC(=O)c1ccc(Cl)cc1Cl,i,i,nt,nt,nt,i
O=C(COc1ccc(Cl)cc1)Nc1ccc(C(=O)NCc2cccnc2)cc1,i,i,87,i,nt,i
CCN1/C(=C/c2ccc3cc(C)ccc3[n+]2C)Sc2ccc3sccc3c21,99,nt,nt,nt,i,100
COc1cc(OC)c(NC(=S)Nc2cc(Cl)cc(Cl)c2)cc1Cl,99,i,i,i,i,93
CCOC(=O)c1c(CCl)nc2ccccc2c1-c1ccccc1,nt,nt,i,41,i,nt
OCCN(CCO)c1ccc(C(c2ccccc2Cl)c2ccc(N(CCO)CCO)cc2Cl)c(Cl)c1,i,i,i,32,nt,i
Oc1cccc(-c2nc3c4c(ncn3n2)-c2ccccc2CC42CCCC2)c1,i,i,i,i,i,88.8
O=C1C=CC(=O)C2C1C1(Cl)C(Cl)=C(Cl)C2(Cl)C1(Cl)Cl (configuration not stated),88,i,nt,nt,i,97
O=c1cc(Nc2cccc(Br)c2)[nH]c(=O)[nH]1,i,i,i,i,i,i
CCn1cc(C(=O)O)c(=O)c2cc(F)c(N3CCN(C(=S)NC(=O)c4ccccc4F)CC3)cc21,99,i,i,i,i,99
C#CCOCCOCCOCCNc1nc(N2CCN(C(=O)C(CCCCN)n3cc(C(N)C(C)CC)nn3)CC2)nc(N2CCN(C(=O)C(C(C)CC)n3cc(C(N)CO)nn3)CC2)n1 (configuration not stated),i,i,nt,nt,nt,i
CCC1(OC(=O)CN)C(=O)OCc2c1cc1n(c2=O)Cc2cc3ccccc3nc2-1 (configuration not stated),i,i,90,i,nt,i
NC(=O)c1ccc(N=C2C(=O)Nc3ccc([N+](=O)[O-])cc32)cc1,i,i,i,i,116,i
[N-]=[N+]=NC(CCN1CCC(NC(=O)OCc2ccccc2)CCC1=O)c1ccccc1 (configuration not stated),i,i,nt,nt,nt,i
Nc1nc(NCCO)nc(N2CCCCCC2)c1[N+](=O)[O-],i,i,i,i,i,i
Clc1ccc(CSc2cnnc3ccccc23)cc1Cl,i,i,nt,nt,i,i
Cc1cc(C)c2c(c1)/C(=C/C(=O)c1ccc(Br)s1)C(=O)N2,i,i,i,i,i,i
SMILES,RN4220 kill,Mtb hypoxia rep,BJeLR viability,RecA splice inh,CCHF vOTU inh,ugtP null kill
CCN(CC)c1nc2ccccc2n(Cc2cccc(OC)c2)c1=O,i,i,i,i,i,91.0
CN(C)CCCN(C(=O)COc1ccc(Cl)cc1)c1nc2cc3c(cc2s1)OCCO3,i,i,i,i,i,91
C/C(CC(=O)Nc1cc(C)ccn1)=N\NC(=O)c1ccc(C)cc1,nt,nt,i,62,i,nt
O=C(Sc1cccc2cccnc12)c1ccccc1Br,nt,nt,96.9,i,i,nt
COc1ccc(-c2c(-c3ccccc3OC)oc3ccccc23)cc1F,i,i,nt,nt,i,89
O=C(NCC1CCCO1)c1cccc2c1C(=O)c1ccc(N3CCOCC3)cc1S2(=O)=O (configuration not stated),i,i,nt,nt,nt,i
CCCCOc1ccc(C(=O)NNC(=S)NC(=O)CC)cc1,94,i,i,i,nt,98
COc1ccc(-c2nnc(NC(=O)c3cc(Cl)ccc3Cl)o2)cc1,i,i,i,i,i,100
COc1ccc(C2CC(c3ccc(Cl)cc3)=NN2c2ccc(S(N)(=O)=O)cc2)cc1 (configuration not stated),94,i,nt,nt,i,i
CC(C)(C)C(=O)NC(=S)NNC(=O)c1ccc(-c2ccccc2)cc1,92,i,i,i,nt,i
Cc1ccc(S(=O)(=O)/N=C2/NC(=O)/C(=C\c3cc(Br)cc(Br)c3O)S2)cc1,i,i,nt,i,nt,i
Oc1ccccc1C=N[n+]1ccccc1,i,i,nt,nt,nt,i
CCOC(=O)C1C2COc3ccc(Br)cc3C2N2C(=O)c3ccc(F)cc3NC(=O)[C@@]12C (some centres not stated),i,i,nt,nt,nt,i
O=C(CSc1nnc(SCc2ccc(Cl)cc2)s1)NN=Cc1c(Cl)cccc1Cl,i,i,nt,nt,nt,i
O=C1c2ccccc2C(=O)C12OC(c1ccccc1)C1(C(=O)c3ccccc3C1=O)C2c1ccc([N+](=O)[O-])cc1 (configuration not stated),i,i,i,i,i,i
CCOc1ccc(N/C(SCc2cccc([N+](=O)[O-])c2)=C(/C#N)C(N)=O)cc1,i,i,i,i,i,i
N#CC1=C(N)Oc2cc(O)ccc2C1c1cccnc1 (configuration not stated),i,i,i,nt,i,i
CC(C)(C)c1[nH]nc2c1C(c1ccccc1OC(=O)N1CCOCC1)C(C#N)=C(N)O2 (configuration not stated),i,i,i,nt,i,i
Cc1noc(C)c1NC(=O)N(C)CC1Oc2ccc(NC(=O)NC3CCCCC3)cc2C(=O)N(C(C)CO)CC1C (configuration not stated),i,i,nt,nt,nt,i
COc1ccc2nc(NC(=O)c3ccc([N+](=O)[O-])o3)sc2c1,i,i,i,i,i,100
COC(CC(O)CC(=O)COCc1ccccc1)OC (configuration not stated),i,i,nt,nt,nt,i
O=C1C(=Cc2ccncc2)CCCc2ccccc21,nt,nt,nt,nt,i,nt
O=C1CC(N(CCc2ccccc2)C(=S)Nc2ccccc2)C(=O)N1c1ccc(Br)cc1 (configuration not stated),98.3,i,i,i,i,97.8
CCC(C)C(NC(=O)CCCNC(=O)CCC(=O)OC1O[C@H]2OC3(C)CC[C@H]4[C@H](C)CCC(C1C)C24OO3)C(=O)O (some centres not stated),nt,nt,i,i,i,nt
CCOC(=O)CN1C(=O)NC(c2ccccc2)C(C(=O)OC)=C1C (configuration not stated),i,i,nt,nt,nt,i
